These results are taken from PubChem BioAssay AID760 (NMMLSC, 2007).

The whole screen tested about 190,000 compounds, of which about 360 (0.19%) were called active. Not shown: some 2% with an inconclusive outcome. Shown is part of a subset that was picked to be rich in actives. A number with no mark means an inactive call.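 How the source made its calls: active means GTP binding activity at least 20 points away from 100%, either lowered or raised; inconclusive means signal likely due to the compound's own green fluorescence; inactive means the rest.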

This assay concerns the target Ras-related protein Rab-2A (Canis lupus familiaris) (UniProt P61105). Put plainly: modulators of GTP binding to Rab2A wildtype, primary screen, biochemical, dog, bead-based flow cytometry, multiplex (AID 760).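 Further: 0% = beads with excess unlabeled GTP and 100% = no-compound control corrected for plate trend.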 As to conditions: GST-Rab2 wt beads, Bodipy-GTP binding, at 10 µM.
In the case of `COc1ccc(NC(=O)c2cc3nc(-c4ccccc4)cc(C)n3n2)cc1OC`, the GTP binding activity was 84%. For the compound `Cc1ccc(Nc2c(F)c(F)c(F)c(F)c2C(=O)O)c(C)c1`, the GTP binding activity is 131% [activator] (active). The result for `C=CCC(C(=O)c1ccccc1)[N+](C)(C)CC=C` (centres undefined) reads 96%; that for `Cn1nc(-c2ccccc2)c(CO)c1Sc1ccccc1`, 93%; that for `Cc1cc(C)n(-c2ccc3nncn3n2)n1`, 102%. With `COc1ccc(N2CCN(C(=O)CNS(=O)(=O)c3ccc(C)c(C)c3)CC2)cc1`, the GTP binding activity is 96%. The result for `CCCC(c1nnnn1C(C)(C)C)N1CCN(Cc2ccccc2)CC1` (centres undefined) reads 98%; that for `O=C(/C=C/c1ccc(N2CCOCC2)cc1)c1ccccc1`, 97%; that for `COC(=O)c1ccc(/C=N/N2C(C)CCCC2C)cc1` (centres undefined), 100%. Consider `CCN(CC(=O)NCc1cccs1)S(=O)(=O)c1ccc(NC(C)=O)cc1`, for which the GTP binding activity is 96%. The same measure for `C=CCN1C(=O)C(O)(CC(=O)c2ccccn2)c2ccccc21` (centres undefined): 107%. The same measure for `O=C(NCc1ccccc1Cl)C1CCN(S(=O)(=O)N2CCOCC2)CC1`: 104%; for `COc1ccc(Cl)cc1N(CC(=O)N/N=C/c1ccc(OCC(N)=O)cc1)S(C)(=O)=O`: 99%.

In the case of `COc1ccc(-n2c(C)nn(CC3CC3)c2=O)cc1`, the GTP binding activity is 100%. With `CCOC(=O)CN/C=C(\C#N)c1ccc(F)cc1`, the GTP binding activity is 102%. Regarding `C/C(=N\Nc1ncc(Cl)cc1Cl)c1cccs1`, the GTP binding activity is 98%. The result for `COC(=O)C1=C(C)NC(=O)/C1=C/c1ccc(CNS(=O)(=O)c2ccc(C)cc2)o1` reads 100%; that for `O=C(CC1SC(=Nc2ccccc2F)N(CCN2CCOCC2)C1=O)Nc1ccc(F)cc1F` (centres undefined), 97%; that for `Cc1cc(NC(=O)CSc2nc3c(cc2C#N)CCCCC3)no1`, 94%. Turning to `COc1cccc(CNC(=O)Cc2csc(Nc3nc(=S)[nH]c4ccccc34)n2)c1`, the GTP binding activity was 93%. For `O=C(COC(=O)C12CC3CC(CC(O)(C3)C1)C2)NC12CC3CC(CC(C3)C1)C2`, the GTP binding activity was 100%. The result for `CSCC(=O)N1CCCC(C(=O)c2cc(F)ccc2F)C1` (centres undefined) reads 97%; that for `COc1ccc(/C=N/NC(=O)C(C)N(c2ccc(OC)cc2)S(C)(=O)=O)cc1` (centres undefined), 96%. Consider `Cn1c(N)cc(-c2ccc(F)cc2)c(C#N)c1=O`, for which the GTP binding activity was 97%.

Regarding `CCC1(CC)NC(=O)N(Cc2nc3ccccc3s2)C1=O`, the GTP binding activity was 98%. Turning to `O=C(Cc1csc(Nc2nc(=S)[nH]c3ccccc23)n1)NCCCN1CCN(c2cccc(Cl)c2)CC1`, the GTP binding activity is 78% (active).

Consider `CSCCNCc1cn(-c2ccc(F)cc2F)nc1-c1ccccc1C`, for which the GTP binding activity was 100%.

`CCN(CC)N=Nc1cccc(NC(C)=O)c1`: the GTP binding activity was 95%. Regarding `O=C(Cc1ccccc1)N1CCN(S(=O)(=O)c2ccc([N+](=O)[O-])cc2)CC1`, the GTP binding activity was 98%.

In the case of `COc1ccc(CC(=O)N[C@@H](CCSC)c2nc3ccccc3[nH]2)cc1`, the GTP binding activity was 99%. The result for `Cc1nc(N2CCOCC2)sc1C(=O)NN` reads 100%; that for `COC(=O)c1ccc(NC(=S)NN2CCOCC2)cc1`, 99%.

Consider `COc1c(F)c(F)c(C(=O)O)c(Nc2ccccc2C)c1F`, for which the GTP binding activity is 97%.

Consider `O=C(Nc1ccc(F)c([N+](=O)[O-])c1)C1CC(=O)N(Cc2ccccc2)C1` (centres undefined), for which the GTP binding activity was 92%.

With `CCC(O)C1CCN(Cc2cn(-c3ccc(OC)cc3)nc2-c2cccc(F)c2)CC1` (centres undefined), the GTP binding activity is 102%. With `CC(Sc1nnnn1C1CCCCC1)C(=O)O` (centres undefined), the GTP binding activity was 101%. As for `Cc1cc(OCC(=O)NC2CCN(C)CC2)ccc1[N+](=O)[O-]`, the GTP binding activity was 98%. The same measure for `CCOC(=O)C1=C(CN2CCCCCC2)NC(=O)NC1c1cccc([N+](=O)[O-])c1` (centres undefined): 97%. Take `C/C(=N\NC(=O)OC(C)(C)C)c1ccc[nH]1`: the GTP binding activity is 98%. The same measure for `CCN(CC)S(=O)(=O)c1ccc(N2CCCC2)c(NS(=O)(=O)c2cccs2)c1`: 94%. The same measure for `CSc1ccc(CNCCN2CCOCC2)cc1`: 96%; for `CC1COc2ccccc2N1C(=O)c1cccnc1Cl` (centres undefined): 99%.

Turning to `CCOC(=O)c1sc(NC(=O)CSc2nc(O)c(Cc3ccccc3)c(=O)[nH]2)nc1C`, the GTP binding activity was 93%. `Cc1ccc2cc(CN(c3ccc(C)c(C)c3)S(C)(=O)=O)c(=O)[nH]c2c1`: the GTP binding activity is 98%. The result for `Cc1cc(C2=NNC(=Nc3ccc(S(=O)(=O)N4CCOCC4)cc3)SC2)c(C)n1CC1CCCO1` (centres undefined) reads 101%; that for `Cc1nnsc1C(=O)Nc1cccc(Cl)c1C`, 95%; that for `Cc1noc(C)c1S(=O)(=O)Nc1ccc(C(=O)N2CCN(c3ccc(F)cc3)CC2)cc1`, 96%. Regarding `CN(C)CC(C)(C)CNC(=O)c1cc(Br)cc(Br)c1O`, the GTP binding activity is 95%. The same measure for `Cc1nn(CC(=O)Nc2ccc(C#N)cc2)c(C)c1[N+](=O)[O-]`: 99%; for `CC(C)NC(=O)/C(C#N)=C\c1ccc(N(C)C)c(Br)c1`: 94%. The result for `Cn1nnnc1SCC(=O)Nc1nc2ccccc2s1` reads 97%; that for `COc1ccc(C(=O)OCC(=O)NCC2CCCO2)cc1[N+](=O)[O-]` (centres undefined), 93%. Consider `COc1cccc2c1OCC(CN1CCN(C3CCCCC3)C(CCO)C1)=C2` (centres undefined), for which the GTP binding activity is 100%. The result for `O=C(NNC(=O)c1ccccc1[N+](=O)[O-])Nc1ccccc1C(F)(F)F` reads 101%. The same measure for `COCCN(CCOC)S(=O)(=O)c1ccc(C(=O)Nc2nc3c(s2)CCc2ccccc2-3)cc1`: 102%.

On to `NC(=O)COC(=O)c1sc2cc(F)ccc2c1Cl`, for which the GTP binding activity is 94%.

In the case of `Cc1cccc(CN2CCN(Cc3cnn(-c4ccccc4F)c3)CC2CCO)n1` (centres undefined), the GTP binding activity is 99%. For the compound `S=C(Nc1ccc(Br)cc1Cl)NC1CCN(Cc2ccccc2)CC1`, the GTP binding activity is 100%. The same measure for `O=C1CCC(=O)N1c1ccc(NCCc2ccccc2F)c([N+](=O)[O-])c1`: 101%.

As to `O=C(OCC1O[C@@H](OC(=O)c2cc(O)c(O)c(O)c2)[C@@H](OC(=O)c2cc(O)c(O)c(O)c2)[C@@H](OC(=O)c2cc(O)c(O)c(O)c2)[C@@H]1OC(=O)c1cc(O)c(O)c(O)c1)c1cc(O)c(O)c(O)c1` (some centres undefined), the GTP binding activity was 79% (active). The result for `CN(C)c1nc(-c2cccnc2)nc(-c2ccc(Cl)cc2)c1C#N` reads 98%; that for `CCOC(=O)c1ccc(NC(=O)C2CC(=O)Nc3nc4ccccc4n32)cc1` (centres undefined), 94%. For the compound `CCOC(=O)c1ccc(Nc2cc(C)nc3nc(C)nn23)cc1`, the GTP binding activity is 98%. The result for `Cc1cc(C)n(CC(=O)Nc2ccc([N+](=O)[O-])cc2)n1` reads 96%; that for `CSc1ncccc1C(=O)NC1CCCCCC1`, 99%. The result for `CCOC(=O)c1ccc(N/C(=N/S(=O)(=O)c2ccccc2)c2ccccc2)cc1` reads 95%. The same measure for `O=C(Nc1ccc2oc(-c3ccccc3F)nc2c1)c1ccco1`: 96%; for `O=C(O)/C=C/c1cn(-c2ccccc2)nc1-c1cccs1`: 93%; for `N#C/C(C(=S)Nc1ccccc1)=C1/NN=C(N2CCOCC2)N1c1ccccc1`: 90%. Regarding `Cc1cccc(NC(=O)CSc2nc3[nH]ncc3c(=O)[nH]2)c1`, the GTP binding activity was 94%.

With `CNC(=S)N1CCC(NC(=O)C(Cc2ccc(F)cc2)NC(C)=O)CC1` (centres undefined), the GTP binding activity is 99%. The result for `CC1CCCCC1NC(=O)CO/N=C/c1ccc(OC(F)F)cc1` (centres undefined) reads 97%.

As for `Cc1ccc(CSCC(N)C(=O)O)cc1` (centres undefined), the GTP binding activity was 97%. For the compound `CCCOC1CCCN(Cc2cn(C)nc2-c2ccccc2F)C1` (centres undefined), the GTP binding activity is 96%. Turning to `COc1ccc(/C=C/C2=CC(C)(C)NC(=S)N2)c(OC)c1`, the GTP binding activity is 96%. The same measure for `CN(C)CCCn1c(SCCN2C(=O)c3ccccc3C2=O)nc2ccccc2c1=O`: 95%; for `CCO/C=C1\C(=O)N(c2ccc(OCC)cc2)C(=O)c2ccccc21`: 93%; for `CC(NC(=O)C(=O)N/N=C/c1ccc(Cl)cc1)c1ccccc1` (centres undefined): 98%. The same measure for `COC(=O)c1cc2n(n1)CCCNC2=O`: 100%.

As to `Cc1cc(CNCc2c(C(=O)N(C)Cc3ccccc3)nc3ccccn23)nn1C`, the GTP binding activity was 101%. The same measure for `C=CCN(CC=C)S(=O)(=O)c1ccc(C(=O)Nc2nc3c(s2)CCc2ccccc2-3)cc1`: 39% (active). The same measure for `CC1(C)CN(c2ccc(-c3ccnc4ncnn34)cc2)C1=O`: 99%. The result for `N/C(=N\OC(=O)COc1ccc([N+](=O)[O-])cc1)c1ccc(Br)cc1` reads 98%; that for `O=S(=O)(Nc1cc(S(=O)(=O)N2CCOCC2)ccc1N1CCCC1)c1cccs1`, 98%. As to `Cc1ccc(NC(=S)N(Cc2ccco2)C(C)c2cccs2)cc1` (centres undefined), the GTP binding activity is 101%. With `O=C(N/C(=C\c1ccc(F)cc1)C(=O)N1CCCCCC1)c1ccccc1`, the GTP binding activity was 98%. Take `Cc1ccc(NC(=S)NC(=O)c2ccc(-c3ccccc3)cc2)c(C)c1`: the GTP binding activity is 97%. The same measure for `Cc1ccccc1NCC(=O)N/N=C\c1ccc([N+](=O)[O-])s1`: 98%. On to `O=C(NNC(=S)NC(=O)c1cn(-c2ccccc2)nc1-c1ccccc1)c1ccncc1`, for which the GTP binding activity was 90%. For `CCc1ccccc1NC(=O)CSc1nnc(-c2ccncc2)o1`, the GTP binding activity was 99%. The same measure for `COc1ccc(CCNC(=O)COC(=O)Cc2cc(OC)c(OC)c(OC)c2)cc1`: 96%; for `COc1ccc(/C=N/Nc2ncnc3sc4c(c23)CCCC4)cc1O`: 71% (active). Regarding `CCN(CC)c1ccc(C(=O)c2cnc(/N=C/N(C)C)s2)cc1`, the GTP binding activity is 95%.

On to `N#C/C(=C\c1ccc(-c2cccc([N+](=O)[O-])c2)o1)C(=O)NCCN1CCOCC1`, for which the GTP binding activity was 92%. Take `CC(=O)Nc1ccc(OCCC[n+]2cccc(C(=O)[O-])c2)cc1`: the GTP binding activity is 97%.

Regarding `Cc1ccc(C(=O)NN(CCC#N)C2=NS(=O)(=O)c3ccccc32)cc1`, the GTP binding activity was 95%.

Consider `COc1ccc(C2CC(c3cccs3)Nc3nnnn32)cc1` (centres undefined), for which the GTP binding activity was 98%. Regarding `Cc1ccnc(NC(=O)CCCOc2ccccc2)c1`, the GTP binding activity was 97%. The same measure for `CCCC(=O)OCC(=O)Nc1cc(Cl)ccc1[N+](=O)[O-]`: 92%.
